# uPA generation = cell surface uPA generation inhibition. cell surface uPA generation assay, qHTS. Potency, µM (series often up to 38.3 µM), for inactives: top-dose activity change, negative = inhibition, actives largely listed as inhibitors. hit rate 0.31% among 330,000; active = well fitted inhibition curve with a large enough effect; inconclusive = small, poorly fitted or top-dose-only effect; inactive = no such curve, though single readings can be large or run the other way; tested in mouse RAW 264.7 cells; note: potency is the fitted concentration of half-maximal effect; % is set by controls: 0 for no effect and ±100 for the full control effect; nearly all actives have a fitted effect of over 55% in size
# TGFb inhibitor = inhibitors of TGF-b signaling | Potency, µM (highest dose often 46.1 µM), for the others: top-dose activity, negative = inhibition, hits mostly inhibitors | hit rate 1.2% among 410,000 | HepG2 CAGA-GFP TGF-b/SMAD3 reporter, GFP fluorescence, 18 h; TGF-beta stimulated, 500 pg/mL final; note: potency is the fitted concentration of half-maximal effect; % is set by controls: 0 for no effect and ±100 for the full control effect; nearly all actives have a fitted effect of over 65% in size
#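 Inhibition was scored as loss of TGF-beta-induced (500 pg/mL final, 18 hours, 37 degrees C) GFP in HEPG2 cells carrying a CAGA-GFP reporter, in DMEM with 1% FBS. Well GFP was summed per cell; Activity was normalised to unstimulated and stimulated DMSO wells, then concentration-response fitting.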
# ATXN2 expr inh = reduces ATXN2 reporter expression in HEK-293 cells | AID 1745845 | HEK-293 ATXN2-luciferase reporter, luminescence, 24 h | hit rate 0.72% among 360,000 | Potency, µM (top dose mostly 57 µM), without a hit: top-dose activity change, negative = inhibition, hits mostly inhibitors; note: potency is the fitted concentration of half-maximal effect; % is set by controls: 0 for no effect and ±100 for the full control effect; nearly all actives have a fitted effect of over 55% in size
#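 ATXN2-luciferase reporter cells (luciferase flanked by upstream and downstream ATXN2 gene portions) were treated 24 h at 37 °C with compounds at up to 57 uM. SteadyGlo luminescence gave expression; GF-AFC fluorescence gave viability.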
# ATXN viability = reduces viability in counter-screen for ATXN expression inhibitors; S2 cells (HEK-293 line with an ATXN2-luciferase reporter) viability, CellTiter-Fluor protease fluorescence, 24 h; Potency, µM (titrated, usually from 56.7 µM), most hits filed as cytotoxic; hit rate 0.49% among 400,000; AID 651635; note: potency is the fitted concentration of half-maximal effect; nearly all actives have a fitted effect of over 40% in size
# Giardia killer = Giardia lamblia killing | activity change, % at 7.66 µM, hits read low | AID 540267 | Giardia lamblia trophozoite viability | hit rate 0.15% among 340,000; in the data active = activity change below about -80%; inconclusive = between about -30% and that limit;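 note: parasites exposed to compound for two days anaerobically before the ATP read; % is set by controls: 0 for no effect and ±100 for the full control effect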
#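 Killing of trophozoites was scored by loss of ATP luminescence after a 48 hrs anaerobic exposure to compounds at 37 deg C, using 100 cells per well.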
# HepG2 viability = kills HepG2 cells in TGF-b inhibitor counter-screen. HepG2 CAGA-GFP viability, ATP luminescence, 18 h. Potency, µM (top dose mostly 46.1 µM), for inactives: at the top dose activity change, negative = cytotoxicity, hits mostly cytotoxic. hit rate 0.76% among 410,000; note: potency is the fitted concentration of half-maximal effect
#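 HepG2 CAGA-GFP cells (1000/well, DMEM with 1% FBS) received compound, then TGF-beta at 500 pg/mL final, and were incubated 18 hours at 37 degrees C. Viability was read by CellTiter-Glo luminescence. Media-only wells were set as complete cell-killing and DMSO as no toxicity.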
# Starred values were filed as active, the others as inactive; i = inactive; u = inconclusive; x = no result given; ! = repeats disagree; [ ] = remark or other dose. This is a sample that favours compounds with a hit; in the whole collection about 2.6% have one here. Unless noted, calls come from the whole dose curve; as a rule, active = well fitted curve in the direction sought with a large enough effect; inconclusive = small, poorly fitted or top-dose-only effect, or another doubt; inactive = no such curve, though single readings can be large; an effect the other way counts as inactive or inconclusive.
SMILES,uPA generation,TGFb inhibitor,ATXN2 expr inh,ATXN viability,Giardia killer,HepG2 viability
O=C(Cc1ccccc1)NCC(=O)N/N=C/c1ccc([N+](=O)[O-])s1,-13%,u,u,u,-22,16µM*
CN(C)c1ccc(/C=C2/C[N+](C)(C)C/C(=C/c3ccc(N(C)C)cc3)C2=O)cc1,0%,0%,-12%,13µM*,-4,13µM*
CCCCN1CC(c2nc3ccccc3n2CCCCOc2cccc(C)c2C)CC1=O (stereo not given),x,u,u,u,x,11µM*
Clc1ccc(OCCCNCc2ccccc2)c(Br)c1,8%,u,u,x,-5,-105%
CCC(C)(C)C1CCc2[nH]nc(C(=O)N/N=C(\C)c3ccco3)c2C1 (stereo not given),-6%,14µM*,-33%,u,0,-66%
O=C1C2CCCN2C(c2ccccc2)N1c1ccc(F)cc1 (stereo not given),-22%,3%,7%,i,-17,5%
O=[N+]([O-])c1ccc(O)c(C2=NNC(c3ccccc3F)C2)c1 (stereo not given),-3%,13µM*,u,i,-25,-38%
CC(C)Sc1nnc2c3ccccc3n(C)c2n1,x,x,x,x,18,x
Cc1ccc(S(=O)(=O)CC(CN2CCCCC2)N2CCCCC2)cc1 (stereo not given),10%,16µM*,u,i,7,-93%
CC1=CC(C)(C)Nc2ccc(OC(=O)CN3C(=O)CCC3=O)cc21,u,-20%,u,i,-18,16µM*
CC/C(=C\c1ccccc1)c1cccc2oc3ccccc3c12,x,u,x,x,x,-35%
Cc1c(C(=O)NCCc2ccccn2)cnn1-c1nccc(-c2cccs2)n1,x,x,x,i,x,x
CC(C)C[C@H](NC(=O)c1[nH]cnc1C(=O)Nc1ccccc1F)C(=O)OC(C)(C)C,x,u,u,u,x,11µM*
CCOc1ccc(NC(=O)C(=O)c2cc(C)n(-c3cc(C)cc(C)c3)c2C)cc1,x,14%,-8%,i,x,-25%
CCc1ccccc1N1CC(c2nc3ccccc3n2Cc2cccc(C)c2)CC1=O (stereo not given),x,6.3µM*,u,u,x,-33%
COC(=O)c1cn(NC(=O)c2cc([N+](=O)[O-])ccc2F)c(=O)c2ccccc12,u,-18%,1.1µM*,i,-11,-6%
CCCC(CCC)(C(=O)OCC)C(=O)OCC,x,x,-8%,i,x,x
CCN(CC)S(=O)(=O)c1ccc2c(c1)c(=O)c(C(=O)NCc1ccccc1OC)cn2C,x,-4%,3%,i,x,-5%
C=CCOc1c(Br)cc(/C=C2\SC(=Nc3ccccc3)NC2=O)cc1OC,u,u,x,u,10,16µM*
c1ccc(-c2noc(-c3ccncc3)n2)nc1,-27%,13%,-32%,i,-6,10µM*
COc1ccc(C(CCNCc2ccc(N(C)C)cc2)c2ccccc2OC)cc1 (stereo not given),-5%,u,u,i,2,-48%
COc1ccccc1C1CN(CCNC(=O)c2sccc2Cl)Cc2ccccc2O1 (stereo not given),x,x,x,i,x,x
O=C(Nc1ccccc1)c1nc[nH]c1C(=O)NCCN(CCNC(=O)c1[nH]cnc1C(=O)Nc1ccccc1)CCNC(=O)c1[nH]cnc1C(=O)Nc1ccccc1,2%,20µM*,-2%,i,13,-19%
COc1ccc(/C=N/NC(=O)c2cccc([N+](=O)[O-])c2)c2ccccc12,1%,-6%,18µM*,u,u,-18%
Nc1ccccc1O,u,u,-3%,i,1,16µM*
SMILES,uPA generation,TGFb inhibitor,ATXN2 expr inh,ATXN viability,Giardia killer,HepG2 viability
O=C(C1CCN(S(=O)(=O)Cc2ccccc2)CC1)N1CCN(c2ccccc2)CC1,x,23%,-1%,i,x,-1%
Cc1ccc2nc(Cl)c(/C=N/Nc3ccc(C(=O)O)cc3)cc2c1,4µM*,1%,x,i,u,-36%
Cc1nc2ccccc2nc1OCc1ccccc1,6%,-15%,17%,i,-17,-7%
CCc1ccccc1OCC(=O)OCC(=O)Nc1cc(C)on1,4%,10%,-3%,i,-14,3.2µM*
COc1ccc(Nc2oc(COc3ccc(OC)cc3)nc2C#N)cc1,-7%,-11%,14µM*,i,-11,-16%
NC(Cc1ccccc1)C(O)c1ccco1 (stereo not given),x,-6%,x,x,30,-14%
Cc1ccc(N(CC(=O)Nc2c(C)n(C)n(-c3ccccc3)c2=O)S(C)(=O)=O)cc1C,2%,-8%,8%,i,-8,-5%
COc1ccc(CNCCC(c2ccccc2)c2ccc(OC(C)C)cc2)cc1OC (stereo not given),-18%,u,-24%,i,-22,-104%
CCCN1CNc2c(c(=O)[nH]c(=S)n2CCCc2ccccc2)C1,x,x,x,x,11,x
CC1=C(C(=O)N(C(C)C)C(C)C)CC(CC(=O)NCc2ccco2)C(=O)N1Cc1ccc(C(C)(C)C)cc1 (stereo not given),x,18µM*,u,u,x,-32%
COc1ccc(C(NC(=O)C2CCN(CCc3ccccc3)CC2)c2ccccn2)cc1 (stereo not given),x,11%,-2%,u,x,5%
Cc1cccc(CNC(=O)c2c3n(c(C)cc2=O)-c2ccccc2SC(c2ccsc2)C3)n1 (stereo not given),x,x,x,i,x,x
C#CCN(C[C@@H]1[C@@H](OC(=O)NC2CCCC2)[C@@H](OC(=O)NC2CCCC2)Cn2c(=O)ccc(=O)n21)S(=O)(=O)c1ccc(C)cc1,x,u,u,11µM*,x,-84%
CCCCC(F)(F)[C@@]1(O)CC[C@H]2[C@H](CC(=O)[C@@H]2CCCCCCC(=O)O)O1,x,x,u,i,x,x
CC(=O)NC(c1ccc(Cl)cc1)c1ccc2cccnc2c1O (stereo not given),u,u,x,u,15,-18%
CCCOC(=O)N1CCN(/[N+]([O-])=N/Oc2ccc([N+](=O)[O-])cc2[N+](=O)[O-])CC1,x,7.1µM*,x,x,-9,-97%
C=C1C(=CC=C2CCC[C@]3(C)[C@@H]([C@H](C)CCCC(C)(C)O)CC[C@@H]23)C[C@@H](O)C[C@@H]1O,x,x,35%,x,x,x
Brc1cccc[n+]1CCCCCC[n+]1ccccc1Br,x,9%,x,x,x,-25%
COc1ccc(C(=O)NCCn2cc(SCc3cccc(F)c3)c3ccccc32)cc1OC,x,u,18µM*,u,x,-22%
